# Inconclusive results are not listed. A structure can be active in one record and inactive in another. The source made the active and inactive calls. The calls were made as follows: active = hit-call score of the fitted dose curve at least 0.9, where 1 is the maximum; inconclusive = response in the unintended direction; inactive = score below 0.9.
# Assay: TOX21_p53_BLA_p5_viability: Viability Assessment in the Tox21 HCT-116 p53 Agonism Beta-lactamase Assay, Phase 5 (AID 2283600)
# Source text: TOX21_p53_BLA_p5 is a cell-based, single-readout assay that uses HCT116, a human intestinal cell line, […] in a 1536-well plate.TOX21_p53_BLA_p5_viability is an assay readout measuring cellular ATP content and detected with CellTiter-Glo Luciferase-coupled ATP quantitation.TOX21_p53_BLA_p5_viability used a type of viability reporter where loss-of-signal activity can be used to understand changes in the cell viability. Furthermore, this assay endpoint can be referred to as a secondary readout, because this assay has produced multiple assay endpoints where this one serves a viability function. To generalize the intended target to other relatable targets, this assay endpoint is annotated to the cell cycle intended target family, where the subfamily is cytotoxicity.
# Thawing Method: Place 14 mL of pre-warmed thaw medium into a 15 mL of conical tub. Remove the vial of cells to be thawed from liquid nitrogen and thaw rapidly by placing at 37C in a water bath with gentle agitation for 1-2 minutes. Decontaminate the vial by wiping with 70% ethanol before opening in a biological safety cabinet. Transfer the vial contents drop-wise into 14 mL of thaw medium in a sterile 15-mL conical tub. Centrifuge cells at 900 rpm for 4 minutes and resuspend in thaw medium. Transfer contents to the T75 tissue culture flask containing Thaw Medium and place flask in a humidified 37C/5% CO2 incubator. Switch to growth medium at first passage.Propagation Method: Aspirate medium, rinse once in DPBS, add 0.25% Trypsin/EDTA and swirl to coat the cell evenly. Add an equal volume of Growth Medium to inactivate Trypsin after 2-3 minutes incubation at 37C. Centrifuge cells at 900 rpm for 4 minutes and resuspend in growth medium. Cell should be passage or fed at least twice a week.Assay Protocol: Harvest cells from culture in growth medium and resuspend in assay medium. 2.2 Dispense 4000 cells/5 uL/well into 1536-well black/clear bottom plates using a Multidrop dispenser. After the cells were incubated at 37C for 5 hours, 23 nL of compounds dissolved in DMSO were transferred to the assay plate by a PinTool resulting in a 217-fold dilution. Incubate the plates for 16 hours at 37C, 5% CO2. Add 1 uL of 6X LiveBLAzer FRET B/G (CCF4-AM) Substrate Mixture to each well using a BioRAPTR dispenser and incubate the plates at room temperature for 2 hours. Measure fluorescence intensity at 460 and 530 nm emission and 405 nm excitation by an Envision detector. Data is expressed as the ratio of 460nm/530nm emissions. Add 4 uL of Cell-titer Glo to each well using BioRAPTR and incubate the plates at room temperature for […]. For cell viability readout that measures cytotoxicity, 4 ul/well of CellTiter-Glo reagent was added into the assay plates using a Flying Reagent Dispenser. After 30 min incubation at room temperature, the luminescence intensity in the plates was measured using a ViewLux plate reader.
Structure (SMILES),outcome,AC50
CCCCCOC(=O)CCC,inactive,
CCC(C)(O)CCC=C(C)C (stereo not given),inactive,
CC(C)[C@H]1CC[C@@H](C)CC1=O,inactive,
N#Cc1ccccc1,inactive,
CCOC(=S)SSC(=S)OCC,inactive,
C=C(C)C(=O)OCCOC(=O)CC(C)=O,inactive,
COc1ccc(Nc2ccccc2)c(C)c1,inactive,
CC(C)c1cccc(O)c1,inactive,
CC1CCC2CC1C2(C)C (stereo not given),inactive,
CCN(CC)c1ccc(C(=C2C=CC(=[N+](CC)CC)C=C2)c2ccc(S(=O)(=O)O)cc2S(=O)(=O)[O-])cc1,,36.1 µM (active)
NC(N)=NC(=O)c1nc(Cl)c(N)nc1N,inactive,
CC(=O)OCCOC(C)=O,inactive,
C=C(C)[C@@H]1CCC2=CC(=O)C[C@@H](C)[C@]2(C)C1,inactive,
CCCCCCCCCCCCCOS(=O)(=O)O,,66.6 µM (active)
CCCCCCCCC=O,inactive,
OCCCCCO,inactive,
CCCCNC(=O)NS(=O)(=O)c1ccc(C)cc1,inactive,
OCCOCCOCCOCCO,inactive,
O=C(O)Cc1cccc2ccccc12,inactive,
C=COCCOCCOCCOC=C,inactive,

Structure (SMILES),outcome,AC50
O=C1O[C@@H]2[C@@H](O)[C@H](O)O[C@@H]2[C@H]1O,inactive,
CCCCCCCCCCCCCCCC(=O)OC[C@H](O)[C@H]1OC(=O)C(O)=C1O,inactive,
CNC[C@H](O)c1cccc(O)c1,inactive,
CCCC/C=C\CCCCCCCCCC=O,inactive,
CCCCCC=CCC(=O)OC,inactive,
COC(C)CCO (stereo not given),inactive,
CN(C)CCOCCN(C)C,inactive,
O=C1c2ccccc2C(=O)N1SC1CCCCC1,inactive,
CCn1c2ccccc2c2cc(N)ccc21,inactive,
CC(=O)[C@H]1CC[C@H]2[C@@H]3CC=C4C[C@@H](O)CC[C@]4(C)[C@H]3CC[C@]12C,inactive,
CO[Si](C)(OC)c1ccccc1,inactive,
O=[N+]([O-])c1ccc(Nc2ccc(Nc3ccccc3)c(S(=O)(=O)O)c2)c([N+](=O)[O-])c1,inactive,
C=CC(=O)NCOCC(C)C,inactive,
O=C(O)C[C@H](O)C[C@H](O)/C=C/c1c(C2CC2)nc2ccccc2c1-c1ccc(F)cc1,inactive,
CCCCC/C=C/C=C/C=O,inactive,
CC(C)(N)CO,inactive,
CC1(C)[C@H]2CC[C@]1(C)[C@H](O)C2,inactive,
OC1OC[C@@H](O)[C@H](O)[C@H]1O (stereo not given in full),inactive,
CCCCCCCCCCCCN,inactive,84.5 µM (active)

# Reference: PubChem BioAssay (EPA / NIEHS)
